Compound activity deposited in PubChem by National Center for Advancing Translational Sciences (NCATS).
Shiga toxin inh: A qHTS for Small Molecule Inhibitors of Shiga Toxin. Vero cells, Shiga toxin protein synthesis inhibition reporter. AID 2315, 2010. inhibition, % at 38.7 µM. hit rate 9.2% among 290,000; in the data active means inhibition mostly above about 28%, no sharp cut-off; inactive means mostly below about 43%; further: 0% is about no effect
NS1 inh: qHTS Assay for Inhibitors of Influenza NS1 Protein Function | Potency, µM (titrated, usually from 46.1 µM), for inactives: at the top dose activity, positive = more growth | hit rate 0.4% among 270,000; further: potency means the concentration at half of the fitted maximal effect; actives are rising curves; nearly all actives have a fitted effect of over 50% in size
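Recovery from NS1-induced slow growth read by OD600 in budding yeast switched to galactose assay medium (pH 6.0, -URA) at 1:100 dilution. Compound 23 nl per well; the matching strain lacking NS1 serves as control.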
SARS PLP yeast: qHTS of Yeast-based Assay for SARS-CoV PLP. S. cerevisiae expressing SARS-CoV PLpro, growth rescue. hit rate 0.19% among 330,000. Potency, µM (highest dose often 32.9 µM), for the others: at the highest dose activity, positive = growth rescue, usual class: activators; further: potency means the concentration at half of the fitted maximal effect; 0% is about no effect; nearly all actives have a fitted effect of over 55% in size
Cycloheximide cs: Cycloheximide Counterscreen for Small Molecule Inhibitors of Shiga Toxin | cell reporter, cycloheximide protein synthesis inhibition counterscreen | max response, % | hit rate 12% among 300,000 | AID 2314, 2010; in the data active means max response mostly above about 13%, no sharp cut-off; inactive means mostly below about 14%; further: read at 38.3 µM for the half of the compounds with a filed dose; 0% is about no effect
* hit, by the source's call; nt = not tested or not shown; + = active, no number. The list is not random: actives were taken first. Their share in the collection is about 12%. Unless noted, the call rests on the fitted dose curve.

SMILES	Shiga toxin inh	NS1 inh	SARS PLP yeast	Cycloheximide cs
O=C(CSc1nc2ccccc2o1)N/N=C/c1ccccc1	61.0*	2.9%	20.7%	24.8*
COc1ccc(-n2c(C)cc(C(=O)COC(=O)c3cc(NC(=O)c4cccs4)c(OC)c(OC)c3)c2C)cc1	16.7	15.7%	5.1%	-1.5
O=C(CCN1Cc2ccccc2C1)c1ccc2c(c1)OCCO2	37.4	-87.0%	-49.4%	19.0*
O=C(NCCCl)C1Cc2c(ccc3ccccc23)O1 (stereo unspecified)	21.6	4.8%	-0.4%	8.3
COc1ccc(/C=C/C(=O)NC(=S)N2CCN(c3ccccn3)CC2)cc1	56.5*	-1.2%	-0.9%	19.1*
O=C(Cc1ccc(Br)cc1)N1CCc2ccccc2C1	nt	-26.4%	-2.3%	39.1*
COc1ccc(OC)c(-c2cc(C(=O)Nc3ccc(F)cc3F)no2)c1	15.8	nt	0.9%	0.6
CCSc1nnc(NC(=O)CN2C(=O)NC3(CCCC3)C2=O)s1	nt	nt	3.5%	nt
CCc1ccc(NC(=O)c2cc(Br)ccc2Br)cc1	11.6	-0.9%	0.7%	10.6
COc1cc2[nH]c(=S)n(Cc3ccc(C)cc3)c(=O)c2cc1OC	-7.6	nt	3.8%	-0.9
O=C(Nc1cccc(Br)c1)c1ccc(CN2CCc3ccccc3C2)cc1	18.9	-69.2%	nt	17.4*
Cc1ccc(NC(=O)ON=C2CCCC2)cc1	+	-30.9%	nt	54.9*
COc1ccsc1C(=O)Nc1ccc(F)cc1F	30.9	-2.8%	1.3%	30.0*
COc1ccc2nc3n(c(=O)c2c1)-c1cc(Cl)ccc1C(=O)NC3Cc1ccccc1 (stereo unspecified)	nt	nt	2.6%	nt
CCN(CC)S(=O)(=O)c1cc(OC)c(Cl)cc1OC	1.3	-4.2%	-0.9%	-2.3
CCOC(=O)CN1C(=O)CN(c2ccc(C)cc2)C1=O	50.3*	-2.0%	4.1%	29.5*
S=c1[nH]nc(COc2ccc3ccccc3c2)o1	43.0*	-16.2%	-23.2%	15.3
CC(=O)Nc1ccc2c(c1)C(=Nc1ccc(C(=O)O)cc1)c1ccccc1-2	nt	-15.5%	nt	nt
CCOC(=O)c1ccc(NC(=S)NC(=O)c2nn(CC)cc2Br)cc1	18.0	13.1%	-14.4%	-2.5
O=C(OCc1nnc(-c2ccccc2)o1)c1ccco1	11.9	-6.8%	8.4%	16.8
Cc1ccc(-c2nc(CN3CCN(C(=O)C4CCCO4)CC3)cs2)cc1 (stereo unspecified)	2.4	13.1%	1.3%	13.8*
CCOC(=O)NC1(NCc2ccccc2)Oc2ccccc2O1	-0.7	-3.4%	0.9%	15.6*
O=C(OCc1nnc(-c2ccc(Cl)cc2)o1)c1ccc(O)cc1	28.3*	nt	-0.9%	19.0*
COc1ccc(N=C2NN=C(c3ccc4c(c3)OCCO4)CS2)cc1	6.4	13.5%	-2.1%	21.2*
COc1ccc(Cl)cc1NC(=O)C(C)N(C)Cc1ccc(C(F)(F)F)cc1 (stereo unspecified)	-9.8	2.4%	-3.2%	4.9
SMILES	Shiga toxin inh	NS1 inh	SARS PLP yeast	Cycloheximide cs
Cc1ccccc1NC(=O)c1ccc(Cl)c(NC(=O)c2ccncc2)c1	-3.9	4.6%	8.3%	-5.5
Cc1cc(C)n(Cc2ccccc2)c(=O)c1S(=O)(=O)c1ccccc1	-13.7	16.1%	-1.2%	-2.3
Nn1c(SCc2ccccc2)nc2ccccc21	68.8*	-1.1%	3.7%	68.5*
CCCSc1nnc(N)s1	-7.8	-18.5%	12.9%	-3.6
COc1ccc(-c2nn(-c3ccccc3)cc2/C=C/C(=O)NCCCn2ccnc2)cc1OC	-5.4	1.6%	-0.4%	-6.4
O=C(Nc1cccc(Cl)c1)c1ccc(=O)[nH]n1	21.6	3.5%	1.1%	1.6
Oc1ccc(N=Nc2ccccc2)cc1	72.9*	-41.8%	-2.1%	35.8*
NS(=O)(=O)c1cc(C(=O)N=Nc2c(O)[nH]c3ccccc23)ccc1Cl	11.7	1.4%	-0.1%	7.0
C/C(=N\NC(=O)c1ccccc1Cl)c1c(O)n(C2CCCCC2)c(=O)[nH]c1=O	35.1*	3.1%	-3.8%	32.4*
Cc1ccc(NC(=O)c2ccccc2)cc1	109.3*	-12.7%	-8.3%	33.5*
Cc1nn(-c2cccc(C(F)(F)F)c2)c(=O)c2ccccc12	nt	-32.4%	0.5%	15.6*
Cc1ccc(Nc2ncnc3ccccc23)cc1	118.9*	-34.8%	-1.1%	61.6*
CCCS(=O)(=O)NCCc1cc2cc(C)c(C)cc2[nH]c1=O	31.8	-1.2%	1.0%	9.5
CCN(CC)c1ccc(NC(=O)CCc2nnc3ccc(N4CCCC4)nn23)c(C)c1	-1.0	-9.8%	-0.8%	1.0
Cc1ccc(C2=NNC(C(O)C(O)C(O)C(O)CO)S2)cc1 (stereo unspecified)	56.0*	-8.0%	-3.5%	24.8*
COc1cc([C@@H]2CC(=O)c3c(O)cc(O)cc3O2)ccc1O	-7.6	nt	nt	0.3
O=C(CCN1C(=O)/C(=C/c2ccccc2Cl)SC1=S)NCCc1ccc(O)cc1	-8.9	-10.1%	7.7%	3.2
CCOC(=O)c1ccc(S(=O)(=O)N2CCC(C(=O)Nc3nnc(C)o3)CC2)cc1	nt	nt	-2.6%	nt
O=C1C(Cl)=C(NCC2CCCO2)C(=O)N1CCc1ccccc1 (stereo unspecified)	55.8*	-10.7%	-2.4%	57.5*
COc1ccc(-c2cc(C(=O)Nc3ccc(OC)cc3OC)no2)cc1	-10.4	3.3%	-2.2%	-0.9
COc1ccc(NC(=O)N2CCC3(CC2)OCCO3)cc1	35.3	-0.4%	0.7%	26.7*
O=C(O)c1cccc(N2CCCC2=O)c1	-11.0	12.4%	-1.2%	4.5
O=C(N/N=C1/CCCc2ccccc21)C(c1ccccc1)c1ccccc1	61.4*	2.9%	1.9%	1.0
c1ccc2[nH]c(CSc3nc4ccccc4s3)nc2c1	54.8*	-146.5%	-26.4%	43.5*
O=C1c2cccnc2C(=O)N1c1cccc(-c2nc3ccccc3o2)c1	67.5*	-1.1%	-3.1%	34.0*
SMILES	Shiga toxin inh	NS1 inh	SARS PLP yeast	Cycloheximide cs
Nc1c(C(=O)CSc2nnc(Nc3ccc(F)cc3)s2)c(=O)[nH]c(=O)n1C1CC1	nt	nt	-2.9%	nt
Cc1ccccc1NC(=O)CSc1nc2ccccc2o1	63.1*	-8.0%	7.9%	23.2*
Cc1ccc(C)c(OCC(=O)N2CCN(c3ncccn3)CC2)c1	nt	nt	2.2%	nt
CC1CCCN(C(=O)c2ccc(COc3ccccc3Br)cc2)C1 (stereo unspecified)	15.3	2.6%	-9.7%	9.1*
S=C(c1ccc(-c2cccc(Cl)c2)o1)N1CCCCC1	55.2*	nt	1.7%	49.4*
OCCN1CCN(Cc2cc(Cl)c3cccnc3c2O)CC1	-12.4	-50.0%	17.8µM*	-2.6
O=[N+]([O-])c1ccc(OCc2cnc(Cl)s2)cc1	31.8	-1.6%	0.7%	31.9*
Oc1nc(Nc2ccccc2)sc1/C=C1\C=Nc2ccccc21	63.7*	2.4%	-0.9%	48.6*
COc1ccc(S(=O)(=O)N(CCc2ccccc2)CC(N)=O)cc1	-12.7	-1.6%	0.3%	1.0
CCCOc1ccc(/C=C/C(=O)N2CCN(c3ccccn3)CC2)cc1	-15.8	nt	-1.1%	7.8
CN1CCN(C(=O)/C=C/c2c(F)cccc2Cl)CC1	11.0	2.8%	-1.2%	19.3*
O=C(NC1CCCCC1)c1noc2c1CCCCC2	72.5*	-9.7%	-1.8%	39.1*
